{"source": "PubChem BioAssay AID1626", "about": "(SRMLSC, 2009)", "note": "Hit rate of the full screen: of about 220,000 compounds, about 2,000 (0.91%) were called active. Inconclusive results (about 2%) are left out. Not all results are given here. Results with a measured potency or affinity are listed apart. Values without a mark were called inactive. Cut-off read from the data, not from the text of the source: inconclusive = inhibition above about 80% without an active follow-up result; inactive = below that; test concentration not stated here."}
{"assay": "M. tuberculosis H37Rv growth inhibitors, H37Rv strain (AID 1626);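 note: bacteria incubated seven days before Alamar blue readout; 0% = bacteria only wells and 100% = bacteria with antibiotic wells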", "settings": "stronger effect = higher value, concentration not given here", "units": {"inhibition": "%"}}
{"smiles": "CC(=O)OC(C(=O)NC1CCCCC1)c1ccc(C)cc1", "note": "(configuration not stated)", "inhibition": -5.04}
{"smiles": "CCCC(C)C(=O)OCC(=O)Nc1ccc(Br)cc1", "note": "(configuration not stated)", "inhibition": 10.2}
{"smiles": "Cc1ccc(NC(=O)CSCc2ccc(F)cc2)cc1", "inhibition": 76.7}
{"smiles": "COC(=O)c1ccc(NC(=O)CSCc2ccc(C)cc2)cc1", "inhibition": 70.8}
{"smiles": "COc1ccc(-n2c(-c3ccc(Cl)cc3)c[n+]3c2CCCCC3)cc1", "inhibition": -11.5}
{"smiles": "O=C(C1CCC(CNc2c(N3CCOCC3)c(=O)c2=O)CC1)N1CCN(c2ccccc2)CC1", "note": "(configuration not stated)", "inhibition": -8.11}
{"smiles": "COc1ccc(CN2CCc3ccccc3C2)c(OC)c1", "inhibition": -5.76}
{"smiles": "Cc1ccc(S(=O)(=O)N2CCN=C2c2ccccc2)cc1C", "inhibition": 0.57}
{"smiles": "COC(=O)c1cc(Br)c(=O)n(Cc2ccc(C(=O)O)cc2)c1", "inhibition": -9.26}
{"smiles": "O=c1c([N+](=O)[O-])cccn1Cc1cccc(Cl)c1", "inhibition": -8.12}
{"smiles": "COC(=O)c1ccc(Cn2cc(C(F)(F)F)ccc2=O)cc1", "inhibition": 2.66}
{"smiles": "NC(=O)c1ccc(C(F)(F)F)n(Cc2cccc(Cl)c2)c1=O", "inhibition": 17.3}
{"smiles": "CC(C)NC(=O)COC(=O)c1ccc(Oc2ccccc2)cc1", "inhibition": -7}
{"smiles": "c1ccc(-c2ccc(OCCCNC3CCCC3)cc2)cc1", "inhibition": 11.4}
{"smiles": "Cc1ccc2oc3c(c(=O)c2c1)C(c1cccc(Br)c1)N(Cc1ccco1)C3=O", "note": "(configuration not stated)", "inhibition": 1.98}
{"smiles": "O=C1c2oc3ccccc3c(=O)c2C(c2cccc(Br)c2)N1Cc1ccco1", "note": "(configuration not stated)", "inhibition": 1.43}
{"smiles": "CN1CCN(C(=S)c2cn(CCOc3ccccc3)c3ccccc23)CC1", "inhibition": 13}
{"smiles": "Cc1cc(N/C=C(\\C#N)S(=O)(=O)c2ccccc2Cl)nc(C)n1", "inhibition": -9.07}
{"smiles": "CC1=CC(C)(C)N2C(=O)C(=Nc3ccc(O)cc3)c3cccc1c32", "inhibition": 3}
{"smiles": "COc1cc2c3c(c1)C(C)=CC(C)(C)N3C(=O)C2=O", "inhibition": -3.11}
{"smiles": "CC(=O)N/C(=C\\c1cccc([N+](=O)[O-])c1)C(=O)NC1CCCCC1", "inhibition": -0.9}
{"smiles": "CCN(CC)S(=O)(=O)c1ccc(/C=C/C(=O)O)cc1", "inhibition": -3.16}
{"smiles": "CS(=O)(=O)N(Cc1ccccc1)c1ccc(C(=O)NCC2CCCO2)cc1", "note": "(configuration not stated)", "inhibition": -13.4}
{"smiles": "CCn1c(/C=C/c2cccc([N+](=O)[O-])c2)nc2ccccc2c1=O", "inhibition": -7.86}
{"smiles": "CCn1c(/C=C/c2ccccc2[N+](=O)[O-])nc2ccccc2c1=O", "inhibition": 2.98}
{"smiles": "Cc1ccc(NC(=O)CCNC(=O)c2ccco2)cc1", "inhibition": 3.05}
{"smiles": "COc1ccc(NCc2nnc(SCC(=O)NNC(=O)c3ccc(C)cc3)n2C)cc1", "inhibition": -19.4}
{"smiles": "COc1ccc(N2CCN(c3oc(COc4ccccc4)nc3C#N)CC2)cc1", "inhibition": -5.04}
{"smiles": "CCN1CCN(c2oc(COc3ccc(-c4ccccc4)cc3)nc2C#N)CC1", "inhibition": 10.7}
{"smiles": "O=S(=O)(c1ccc2oc(=S)[nH]c2c1)N1CCCCC1", "inhibition": -5.83}
{"smiles": "CCC(C)[C@H](NC(=O)NCc1ccc(S(N)(=O)=O)cc1)C(=O)OC", "note": "(some centres not stated)", "inhibition": 6.6}
{"smiles": "Cn1cnc2c1c(=O)n(Cc1ccccc1)c(=O)n2C", "inhibition": -6.11}
{"smiles": "c1ccc(-c2cc3c(N4CCCC4)ncnc3s2)cc1", "inhibition": 2.65}
{"smiles": "c1ccc(-c2cc3c(N4CCN(c5ncccn5)CC4)ncnc3s2)cc1", "inhibition": -0.33}
{"smiles": "CN1CCN(c2ncnc3sc(-c4ccccc4)cc23)CC1", "inhibition": 0.51}
{"smiles": "Oc1ccc(N2CCN(c3ncnc4sc(-c5ccccc5)cc34)CC2)cc1", "inhibition": 69.8}
{"smiles": "O=C(NCCN1CCOCC1)N1CCOCC1", "inhibition": -3.24}
{"smiles": "COc1ccc(Cl)cc1NC(=O)c1ccccc1C", "inhibition": 4.11}
{"smiles": "Cc1cc(C)c2nc(SC(C)C#N)cc(C)c2c1", "note": "(configuration not stated)", "inhibition": 9.89}
{"smiles": "O=C(CN(Cc1ccco1)C(=O)c1ccccc1)Nc1ccc(Cl)c(Cl)c1", "inhibition": 0.53}
{"smiles": "O=C(Nc1cccc([N+](=O)[O-])c1)C12CC3CC(C1)CC(n1cnc([N+](=O)[O-])n1)(C3)C2", "inhibition": 3.76}
{"smiles": "O=C(Nc1ccccc1)C12CC3CC(C1)CC(n1cnc([N+](=O)[O-])n1)(C3)C2", "inhibition": 3.45}
{"smiles": "O=C1c2ccsc2SCCN1Cc1ccccc1Cl", "inhibition": 8.66}
{"smiles": "COCCNC(=O)/C(C#N)=C\\c1ccc(CNC(=O)C(=O)Nc2ccc(C)c(C)c2)o1", "inhibition": -19}
{"smiles": "CCC(=O)N1CCc2cc(S(=O)(=O)CCC(=O)NCc3ccco3)ccc21", "inhibition": -7.3}
{"smiles": "O=C(c1ccc2ccccc2c1)C1CCCN(C(=O)CCn2cnnn2)C1", "note": "(configuration not stated)", "inhibition": 3.36}
{"smiles": "Cn1ccnc1C(O)c1ccccc1", "note": "(configuration not stated)", "inhibition": 6.73}
{"smiles": "COc1ccc(C(O)c2nccn2C)cc1", "note": "(configuration not stated)", "inhibition": 4.48}
{"smiles": "O=C(NN1C(=O)C2C(C1=O)C1C=CC2C12CC2)c1ccc(Cl)cc1", "note": "(configuration not stated)", "inhibition": 7.63}
{"smiles": "Cc1ccc(NS(=O)(=O)c2cccc([N+](=O)[O-])c2)nc1", "inhibition": 2.81}
{"smiles": "Cc1ccc(-c2nnc(N3CCN(C(=O)CN4CCOCC4)CC3)c3ccccc23)cc1", "inhibition": 0.29}
{"smiles": "O=C(c1ccco1)N1CCN(c2nnc(-c3ccccc3)c3ccccc23)CC1", "inhibition": 1.18}
{"smiles": "CC(C)C(=O)N1CCN(c2nc(-c3ccccc3)c3c(c2C#N)CCCC3)CC1", "inhibition": 7.25}
{"smiles": "CCC(=O)N1CCN(c2nc(-c3ccccc3)c3c(c2C#N)CCCC3)CC1", "inhibition": 6.35}
{"smiles": "CC1(C)Cc2c(C#N)c(N3CCN(C(=O)c4ccco4)CC3)nc(Cc3ccccc3)c2CO1", "inhibition": -5.53}
{"smiles": "CCc1nc(N2CCN(C(=O)c3ccccc3)CC2)c(C#N)c2c1COC(C)(C)C2", "inhibition": -3.57}
{"smiles": "O=C(/C=C/c1ccc(Br)cc1)NCc1cccs1", "inhibition": 8.29}
{"smiles": "Cc1cc(C)cc(N2C(=O)CSC2c2cccs2)c1", "note": "(configuration not stated)", "inhibition": -1.33}
{"smiles": "O=C(O)c1sccc1SCc1ccc(Cl)c(Cl)c1", "inhibition": -2.78}
{"smiles": "O=C(CNS(=O)(=O)c1cccc(Cl)c1)Nc1ccc(-c2nc3ccccc3s2)cc1", "inhibition": 1.91}
{"smiles": "O=C1[C@@H]2[C@H](C(=O)N1Cc1cccnc1)[C@H]1C=C[C@@H]2C1", "inhibition": 4}
{"smiles": "COc1ccc(NC(=O)NCCCN2CCC(Cc3ccccc3)CC2)cc1", "inhibition": -4.94}
{"smiles": "C#C[C@]1(O)CCC2C3CCC4=Cc5oncc5CC4(C)C3CCC21C", "note": "(some centres not stated)", "inhibition": 3.82}
{"smiles": "CCOC(=O)c1sc(N2N=C(C)C(N=Nc3cccc(C)c3)C2=O)nc1C", "note": "(configuration not stated)", "inhibition": 57.3}
{"smiles": "NCCOc1cnn(-c2ccccc2Cl)c(=O)c1Cl", "inhibition": 0.22}
{"smiles": "COc1ccc(NC(=O)N2CCCC(c3nc(-c4ccc(C(C)C)cc4)no3)C2)cc1", "note": "(configuration not stated)", "inhibition": 10.7}
{"smiles": "Cn1c(-c2ccc3c(c2)OCO3)cnc1NCc1ccc(Cl)cc1", "inhibition": -3.22}
{"smiles": "Cn1c(-c2ccc3c(c2)OCO3)cnc1NCc1ccccc1", "inhibition": -5.95}
{"smiles": "CC(C)C[C@H](NC(=O)c1nc[nH]c1C(=O)NCc1ccccc1)C(=O)OCc1ccccc1", "inhibition": -9.88}
{"smiles": "O=S(=O)(c1ccc(-n2cnnn2)cc1)N1CCC(N2CCCCC2)CC1", "inhibition": 0.43}
{"smiles": "CC(C)CNC(=O)NC(=O)COC(=O)c1cccc(NS(=O)(=O)c2ccc(F)c(F)c2)c1", "inhibition": 27.8}
{"smiles": "Cc1cc(C)n2c(=S)[nH]nc2n1", "inhibition": -1.62}
{"smiles": "CCCC(=O)NC(C)c1nc2ccccc2n1CC", "note": "(configuration not stated)", "inhibition": 1.48}
{"smiles": "O=C(Nc1ccc(F)c(F)c1)NC1CCCCC1", "inhibition": -11.3}
{"smiles": "CC(C)c1ccc(NC(=S)NC2CCCCCC2)cc1", "inhibition": -13.8}
{"smiles": "O=C(Nc1ccc(Cl)cc1)NC1CCCCC1", "inhibition": -3.67}
{"smiles": "Cc1ccc(NC(=O)C2CCN(C(=O)NC3CCCCC3)CC2)cc1Cl", "inhibition": 7.5}
{"smiles": "Cc1noc(C)c1S(=O)(=O)N1CCCCC1", "inhibition": -4.38}
{"smiles": "CCC(C)(C)C(=O)Nc1ccc(OC)cc1[N+](=O)[O-]", "inhibition": -0.65}
{"smiles": "CCc1nnc(NC(=O)c2cc3c(s2)CCCCC3)s1", "inhibition": -9.6}
{"smiles": "Cc1csc(NC(=O)c2cc3c(s2)CCCCC3)n1", "inhibition": 16.1}
{"smiles": "Cc1cc(Cl)ccc1NC(=O)C1CCCN1C(=O)c1cccs1", "note": "(configuration not stated)", "inhibition": 0.31}
{"smiles": "CCN(CC)CCn1c(SCC(=O)NCc2ccccc2)nc2c(sc3ccccc32)c1=O", "inhibition": 3.01}
{"smiles": "COc1ccc(Nc2c3c(nc4ccccc24)CCCC3)cc1OC", "inhibition": 8.23}
{"smiles": "O=C(CSc1nnc(NC(=O)c2ccccc2C(=O)O)s1)Nc1ccccc1Cl", "inhibition": -9.06}
{"smiles": "CCOc1cc(/C=C/c2cc(C(F)(F)F)[nH]c(=O)n2)ccc1O", "inhibition": 2.01}
{"smiles": "COc1cc(C(=O)N/N=c2/sc3ccccc3n2C)cc(OC)c1OC", "inhibition": -5.9}
{"smiles": "COc1ccccc1NC(=O)c1cc2ccccc2nc1C", "inhibition": 2.95}
{"smiles": "CCCc1cc(=O)oc2cc(OCC(=O)NCc3cccs3)ccc12", "inhibition": 7.98}
{"smiles": "O=C(COc1ccc2c(-c3ccccc3)cc(=O)oc2c1)NCc1cccs1", "inhibition": 1.19}
{"smiles": "COc1ccc(Cn2ccnc2CO)cc1[N+](=O)[O-]", "inhibition": -1.53}
{"smiles": "COc1cccc(-c2cc(C(=O)Nn3cnnc3)c3ccccc3n2)c1", "inhibition": 2.95}
{"smiles": "O=C(NC(=S)Nc1ccccc1)c1cc(-c2ccccc2)nc2ccccc12", "inhibition": -4.77}
{"smiles": "O=C(Nc1nc2ccccc2s1)c1cc(-c2ccco2)nc2ccccc12", "inhibition": 13.9}
{"smiles": "COc1ccc(-c2cc(C(=O)Nc3nc4c(C)cccc4s3)c3ccccc3n2)cc1OC", "inhibition": 12.1}
{"smiles": "COc1ccc(-c2cc(C(=O)Nc3ccc(O)cc3)c3ccccc3n2)cc1OC", "inhibition": 14.5}
{"smiles": "O=C(O)c1cc(-c2ccccc2)nc2ccccc12", "inhibition": -5.49}
